Columns and labels:
Experiment in all cases: SPOT peptide array binding signal intensity (averaged, normalized) (arbitrary units (background-subtracted, floor 0; scale differs between SH3 domains)); higher = stronger binding of the SH3 domain to the peptide
ScBbc1 = biological target: ScBbc1
Summary of the method: (§1)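 The binding signal is the normalized, background-subtracted spot intensity averaged over replicates; its arbitrary units differ between domains. It was obtained by incubating 10 μg/ml GST-fused SH3 domains from four yeast species overnight at 4°C in TBS-based blocking buffer on cellulose membranes with synthetic 15-mer peptides, cysteines replaced by serines, then detecting with anti-GST antibody, HRP anti-mouse secondary and luminol.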

ScBem1-D1 = biological target: ScBem1-D1
Summary of the method: as §1

ScBzz1-D1 = biological target: ScBzz1-D1
Summary of the method: as §1

ScBzz1-D2 = biological target: ScBzz1-D2
Summary of the method: as §1

ScCyk3 = biological target: ScCyk3
Summary of the method: as §1

ScFus1 = biological target: ScFus1
Summary of the method: as §1

ScHof1 = biological target: ScHof1
Summary of the method: as §1

ScHse1 = biological target: ScHse1
Summary of the method: as §1

ScLsb1 = biological target: ScLsb1
Summary of the method: as §1

ScLsb2 = biological target: ScLsb2
Summary of the method: as §1

ScLsb3 = biological target: ScLsb3
Summary of the method: as §1

ScLsb4 = biological target: ScLsb4
Summary of the method: as §1

ScMyo3 = biological target: ScMyo3
Summary of the method: as §1

ScMyo5 = biological target: ScMyo5
Summary of the method: as §1

ScNbp2 = biological target: ScNbp2
Summary of the method: as §1

ScPex13 = biological target: ScPex13
Summary of the method: as §1

ScRvs167 = biological target: ScRvs167
Summary of the method: as §1

ScSho1 = biological target: ScSho1
Summary of the method: as §1

ScSla1-D1-D2 = biological target: ScSla1-D1-D2
Summary of the method: as §1

ScSla1-D3 = biological target: ScSla1-D3
Summary of the method: as §1

SpAbp1-D1 = biological target: SpAbp1-D1
Summary of the method: as §1

SpBbc1 = biological target: SpBbc1
Summary of the method: as §1

SpBzz1-D1 = biological target: SpBzz1-D1
Summary of the method: as §1

SpBzz1-D2 = biological target: SpBzz1-D2
Summary of the method: as §1

SpCyk3 = biological target: SpCyk3
Summary of the method: as §1

SpHof1 = biological target: SpHof1
Summary of the method: as §1

SpHof1-2 = biological target: SpHof1-2
Summary of the method: as §1

SpHof1-3 = biological target: SpHof1-3
Summary of the method: as §1

SpHse1 = biological target: SpHse1
Summary of the method: as §1

SpLsb1 = biological target: SpLsb1
Summary of the method: as §1

SpLsb4 = biological target: SpLsb4
Summary of the method: as §1

SpMyo1 = biological target: SpMyo1
Summary of the method: as §1

SpNbp2 = biological target: SpNbp2
Summary of the method: as §1

SpPex13 = biological target: SpPex13
Summary of the method: as §1

SpRvs167 = biological target: SpRvs167
Summary of the method: as §1

SpSla1-D1-D2 = biological target: SpSla1-D1-D2
Summary of the method: as §1

SpSla1-D3 = biological target: SpSla1-D3
Summary of the method: as §1

Question: TTNRGPPPLPPRANV was tested. Which “SPOT peptide array binding signal intensity” value (ScBbc1) did it give?
Answer: 74

Question: And the “SPOT peptide array binding signal intensity” value (ScBem1-D1)?
Answer: 6

Question: What about the “SPOT peptide array binding signal intensity” value (ScBzz1-D1) of the same binder?
Answer: 144

Question: And the “SPOT peptide array binding signal intensity” value (ScBzz1-D2)?
Answer: 8

Question: What about the “SPOT peptide array binding signal intensity” value (ScCyk3) of the same binder?
Answer: 1

Question: And the “SPOT peptide array binding signal intensity” value (ScFus1)?
Answer: ≤ 0

Question: And the “SPOT peptide array binding signal intensity” value (ScHof1)?
Answer: 272

Question: What about the “SPOT peptide array binding signal intensity” value (ScHse1) of the same binder?
Answer: 21.5

Question: What about the “SPOT peptide array binding signal intensity” value (ScLsb1) of the same binder?
Answer: 576

Question: And the “SPOT peptide array binding signal intensity” value (ScLsb2)?
Answer: 583

Question: What about the “SPOT peptide array binding signal intensity” value (ScLsb3) of the same binder?
Answer: 6820

Question: And the “SPOT peptide array binding signal intensity” value (ScLsb4)?
Answer: 3960

Question: What about the “SPOT peptide array binding signal intensity” value (ScMyo3) of the same binder?
Answer: 492

Question: What about the “SPOT peptide array binding signal intensity” value (ScMyo5) of the same binder?
Answer: 277

Question: What about the “SPOT peptide array binding signal intensity” value (ScNbp2) of the same binder?
Answer: 43

Question: And the “SPOT peptide array binding signal intensity” value (ScPex13)?
Answer: 2050

Question: What about the “SPOT peptide array binding signal intensity” value (ScRvs167) of the same binder?
Answer: 2870

Question: And the “SPOT peptide array binding signal intensity” value (ScSho1)?
Answer: 128

Question: What about the “SPOT peptide array binding signal intensity” value (ScSla1-D1-D2) of the same binder?
Answer: 255

Question: What about the “SPOT peptide array binding signal intensity” value (ScSla1-D3) of the same binder?
Answer: 15.2

Question: And the “SPOT peptide array binding signal intensity” value (SpAbp1-D1)?
Answer: 41.5

Question: And the “SPOT peptide array binding signal intensity” value (SpBbc1)?
Answer: 106

Question: What about the “SPOT peptide array binding signal intensity” value (SpBzz1-D1) of the same binder?
Answer: 3230

Question: And the “SPOT peptide array binding signal intensity” value (SpBzz1-D2)?
Answer: 11

Question: And the “SPOT peptide array binding signal intensity” value (SpCyk3)?
Answer: 16

Question: What about the “SPOT peptide array binding signal intensity” value (SpHof1) of the same binder?
Answer: 15.2

Question: And the “SPOT peptide array binding signal intensity” value (SpHof1-2)?
Answer: 42.8

Question: And the “SPOT peptide array binding signal intensity” value (SpHof1-3)?
Answer: 344

Question: And the “SPOT peptide array binding signal intensity” value (SpHse1)?
Answer: ≤ 0

Question: What about the “SPOT peptide array binding signal intensity” value (SpLsb1) of the same binder?
Answer: 1680

Question: What about the “SPOT peptide array binding signal intensity” value (SpLsb4) of the same binder?
Answer: 4080

Question: What about the “SPOT peptide array binding signal intensity” value (SpMyo1) of the same binder?
Answer: 853

Question: What about the “SPOT peptide array binding signal intensity” value (SpNbp2) of the same binder?
Answer: ≤ 0

Question: What about the “SPOT peptide array binding signal intensity” value (SpPex13) of the same binder?
Answer: 7

Question: And the “SPOT peptide array binding signal intensity” value (SpRvs167)?
Answer: 2550

Question: And the “SPOT peptide array binding signal intensity” value (SpSla1-D1-D2)?
Answer: 1

Question: What about the “SPOT peptide array binding signal intensity” value (SpSla1-D3) of the same binder?
Answer: ≤ 0

— the supplement of paper PMC4466140
